From PubChem BioAssay
Methyltransferases: Primary Screen for Target Class Profiling of Small Molecule Inhibitors of Methyltransferases; purified enzyme, MTase-Glo SAH luminescence; active compounds read low; calls only at 40 µM; 3.9% of 25,000 active; AID 1745853, 2022; call rule not given here
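Each enzyme was assayed with SAM and its substrate. SAH formation detected by MTase-Glo luminescence; single-point 40 uM screen[…].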
Numbers without * were called inactive; i = inactive; + = active, no number; ! = not active in a repeat. The entries come from a sample that favours hits as a whole. % is scaled to controls: 0 for no effect and ±100 for the full control effect.

SMILES	Methyltransferases
O=C(Nc1ccc(S(=O)(=O)C(F)(F)F)cc1)C1=CCN(c2ncccc2C(F)(F)F)CC1	i
CCCn1c(=O)c2ccc(C(=O)NC3CCCC3)cc2n2c(=O)n(CC(=O)Nc3ccc(C)cc3)nc12	i
O=C(NCCc1ccccc1)c1ccc2c(=O)nc3c(-c4cccc(F)c4)n[nH]n3c2c1	i
CC1(C)CCC(C)(C)c2cc(C#Cc3ccc(C(=O)O)cc3)ccc21	+
Cc1ccc(Cn2c(=O)c3ccccc3n3c(CCC(=O)N4CCC(N5CCCCC5)CC4)nnc23)cc1	+
CCC(C)NC(=O)c1ccc2c(=O)n(C)c3nn(Cc4ccccc4)c(=O)n3c2c1 (configuration not stated)	i
C[C@@H]1O[C@@H](O[C@H]2[C@H](OC(=O)[C@]34CCC(C)(C)C[C@H]3C3=CCC5[C@@]6(C)CC[C@H](O[C@@H]7O[C@H](CO[C@@H]8OC[C@H](O)[C@H](O)[C@H]8O[C@@H]8OC[C@@H](O)[C@H](O)[C@H]8O)[C@@H](O)[C@H](O)[C@H]7O)C(C)(C)C6CC[C@@]5(C)[C@]3(C)C[C@H]4O)O[C@H](CO)[C@@H](O)[C@@H]2O)[C@H](O[C@@H]2O[C@H](CO)[C@@H](O)[C@H](O)[C@H]2O)[C@H](O)[C@H]1O[C@@H]1OC[C@@H](O)[C@H](O[C@@H]2OC[C@@H](O)[C@H](O)[C@H]2O)[C@H]1O (some centres not stated)	i
CC1(C(=O)Nc2ccccc2)CN(Cc2ccccc2)Cc2ccc(N3CCOCC3)nc21 (configuration not stated)	i
Cc1ccc(CCNC(=O)CNC(=O)C2(C)Cn3c(cc4ccccc43)C(=O)N2C)cc1 (configuration not stated)	i
COc1cc2nc(N3CCN(C(=O)c4ccco4)C4CCCCC43)nc(N)c2cc1OC (configuration not stated)	+
COc1ccc(NC(=O)c2nc3sccn3c2-c2cccc(OC)c2)cc1	i
CCCn1c(=O)c2cc(F)ccc2n2c(SCC(=O)NCc3ccc(C)cc3)nnc12	i
Cc1ccc(C)c(N2CCN(C(=O)c3ccc4c(=O)[nH]c5c(C(=O)NC(C)C)sc(=S)n5c4c3)CC2)c1	+
CC1(C(=O)NC2CCCCCC2)Cn2nc(C3CC3)cc2C(=O)N1Cc1ccc2c(c1)OCO2 (configuration not stated)	i
COC(=O)C1=COC(OC2OC(CO)C(O)C(O)C2O)C2C(C)C(OC(C)=O)C(OC(=O)c3ccccc3)C12 (configuration not stated)	i
COc1ccc(CNC(=O)Cn2ccc3cc(S(=O)(=O)N4CCCC4)ccc32)c(OC)c1	i
CN(C)C/C=C(/c1ccc(Br)cc1)c1cccnc1	+
CC(C)CC(=O)OC[C@H]1O[C@@](COC(=O)CC(C)C)(O[C@H]2O[C@H](CO)[C@@H](O)[C@H](O)[C@H]2OC(=O)CC(C)C)[C@@H](OC(=O)CC(C)C)[C@@H]1O	i
COc1ccc(OC)c(CN2CCC3(CC2)Nc2ccccc2NC3=O)c1	i
CCN1C(=O)c2cc(C(=O)N3CCC(N4CCCCC4)CC3)nn2CC1(C)C(=O)NC1CCCC1 (configuration not stated)	i
CC1(C)C2CCC1(C)C(OC(=O)C(O)(CC(=O)O)CC(=O)O)C2 (configuration not stated)	+
Nc1ccc(CCNc2ncnc3c2ncn3C2OC(CO)C(O)C2O)cc1 (configuration not stated)	i
O=C(Nc1cc(-c2ccccc2)nn1-c1ccccc1)c1ccc([N+](=O)[O-])cc1	i
CCCNC(=O)[C@@H]1Cc2cn(Cc3nccn3C)c3cccc(c23)[C@H](CC(C)C)N1	i
CCN(CC)CCOc1ccc(Nc2ncc3cc(-c4c(Cl)cccc4Cl)c(=O)n(C)c3n2)cc1	+
SMILES	Methyltransferases
Cc1ccc2c(c1)c(-n1cccc1)c1n2CC(C)(C(=O)NC2CCCC2)N(Cc2ccco2)C1=O (configuration not stated)	i
CCCN1C(=O)c2cc(C(=O)NCc3ccccc3Cl)nn2CC1(C)C(=O)NC1CCCC1 (configuration not stated)	i
CCc1ccc(S(=O)(=O)c2nnn3c2nc(NCCCN2CCCC2=O)c2cc(Cl)ccc23)cc1	i
O=C(CCc1nnc2n(Cc3ccc(Cl)cc3)c(=O)c3ccccc3n12)NCc1ccccn1	i
CC(=O)c1c(O)cc(O[C@@H]2O[C@H](CO)[C@@H](O)[C@H](O)[C@H]2O)cc1O	i
O=C1NCCCCCCN[C@H]2C[C@H](c3nc(-c4cnccn4)no3)C[C@@H]12	i
OC[C@H]1O[C@@H](OC[C@H]2O[C@@H](OC/C=C/c3ccccc3)[C@H](O)[C@@H](O)[C@@H]2O)[C@@H](O)[C@@H]1O	i
Cc1ccc(S(=O)(=O)/C=C/C#N)cc1	+!
O=C(/C=C/c1ccc(O)cc1)OC[C@@]1(O)C=C[C@@H]2C(C(=O)O)=CO[C@@H](O[C@@H]3O[C@H](CO)[C@@H](O)[C@H](O)[C@H]3O)[C@@H]21	+
CC1CCC(NC(=O)C2(C)Cn3c(cc4occc43)C(=O)N2CCN2CCCCCC2)CC1 (configuration not stated)	i
COc1cccn(CC(=O)N2CCN(c3ccccc3C#N)CC2)c1=O	i
CCOc1ccc(C(=O)Cn2nc3n(CCC(C)C)c(=O)c4ccccc4n3c2=O)cc1	i
COc1ccccc1N1CCN(c2ncnc3n[nH]c(Br)c23)CC1	+
COc1cccc(CN2C(=O)c3cc4sccc4n3CC2(C)C(=O)NC2CCCCC2)c1 (configuration not stated)	i
O=C(NCCCNCCCNC(=O)c1cccnc1)c1cccnc1	i
CCCSCCCN1C(=O)c2cc3occc3n2CC1(C)C(=O)NC1CCCCC1C (configuration not stated)	i
CCCn1c(C)cnc1CCNC(=O)CC1CCN(C(C)=O)CC1	i
Cc1ccc(CN2C(=O)c3cc4ccccc4n3CC2(C)C(=O)NCc2ccccc2)o1 (configuration not stated)	i
Cc1ccc(N2C(=O)c3cc(C(C)(C)C)nn3CC2(C)C(=O)NC2CCCCC2)cc1C (configuration not stated)	i
CN(CCN1CCCCCC1)C(=O)c1cc(COc2ccccc2)[nH]n1	i
CC1(C(=O)NC2CCCCCC2)Cn2nc(-c3ccco3)cc2C(=O)N1Cc1cccc(F)c1 (configuration not stated)	i
NC(=O)c1cccc2cn(-c3ccc([C@@H]4CCCNC4)cc3)nc12	+!
O=C(Cn1ccc2cc(S(=O)(=O)N3CCCC3)ccc21)NC1CCCCC1	i
Cn1c(=O)c2ccc(C(=O)NC3CCCCC3)cc2n2c(=O)n(CC(=O)NC3CCCC3)nc12	i
CN1CCCN(CC(=O)N2CCCC(c3ccc(C(=O)O)cc3)C2)CC1 (configuration not stated)	i
SMILES	Methyltransferases
CC1CC(C)CN(C(=O)Cn2c(=O)oc3cc(S(=O)(=O)N4CC(C)CC(C)C4)ccc32)C1 (configuration not stated)	i
COc1cc(O)c2c(c1Cl)CC(C)OC2=O (configuration not stated)	i
O=C(Nc1ccc(OC(F)(F)F)cc1)c1sccc1NCc1ccnc2ccccc12	i
CN1C[C@@H]2CC[C@H](CC1=O)N2C(=O)c1cnn2cc(CCO)cnc12	i
Nc1ncnc2c1ncn2[C@@H]1O[C@H](CO)C[C@H]1O	i
Cc1c(OCC(F)(F)F)ccnc1CS(=O)c1nc2ccccc2[nH]1 (configuration not stated)	+
CN(CC(=O)Nc1ccc(Br)cc1F)S(=O)(=O)c1ccc2[nH]c3c(c2c1)CCCC3	i
Cn1c(=O)oc2cc(S(=O)(=O)NCCc3nc(-c4ccc(F)cc4)n[nH]3)ccc21	i
CCCCN1C(=O)c2cc(C(=O)NCc3ccc(OC)c(OC)c3)nn2CC1(C)C(=O)NC1CCCC1 (configuration not stated)	i
